# Assay results: article PMC7862700, “An all-to-all approach to the identification of sequence-specific readers for epigenetic DNA modifications on cytosine”
# Experiments:
# Test in all cases: DAPPL (digital affinity profiling via proximity ligation, sequencing); 10 mM Tris-HCl pH 7.5, 50 mM NaCl, 1 mM DTT, 4% glycerol, room temperature, 30 min; GST-TFs on glutathione beads, 16-mer random dsDNA library, 0.1% formaldehyde crosslink after washing; high values mean tight binding
# FLI1 = biological target: T1, FLI1 (Homo sapiens, UniProt Q01543 1-452); details: protein: recombinant; tags: N-terminal GST; dsDNA, one strand shown
# T1 sequence: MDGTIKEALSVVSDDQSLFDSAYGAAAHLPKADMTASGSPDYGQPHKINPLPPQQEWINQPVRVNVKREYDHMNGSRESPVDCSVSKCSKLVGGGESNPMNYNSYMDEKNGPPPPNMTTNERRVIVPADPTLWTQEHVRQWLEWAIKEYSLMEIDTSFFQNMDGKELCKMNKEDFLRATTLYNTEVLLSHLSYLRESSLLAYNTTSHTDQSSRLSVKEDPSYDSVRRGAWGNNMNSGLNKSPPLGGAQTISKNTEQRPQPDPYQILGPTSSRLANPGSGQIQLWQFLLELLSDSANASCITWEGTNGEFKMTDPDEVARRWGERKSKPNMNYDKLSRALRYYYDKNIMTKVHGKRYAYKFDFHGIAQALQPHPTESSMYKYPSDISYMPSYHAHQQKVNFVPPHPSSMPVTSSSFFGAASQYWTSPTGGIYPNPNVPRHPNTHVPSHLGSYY
# In short: (§1)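 Beads coated with glutathione captured GST-fused human transcription factors that had been expressed in yeast, and the factors were then given DNA barcodes and pooled with a tag-only sample. The pools were incubated with 200 nmole of a random double-stranded 16-mer DNA library in Tris/NaCl/DTT/glycerol buffer for 30 min at room temperature, washed, crosslinked with 0.1% formaldehyde and proximity-ligated with BsaI/T4 ligase at 37 °C for 1 h. PCR amplification and Illumina NextSeq500 sequencing came last. Binding signal is each hexamer's read frequency for a factor divided by its frequency for the tag-only sample.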
# ELK1 = biological target: T2, ELK1 (Homo sapiens, UniProt P19419 1-428); details: protein: recombinant; tags: N-terminal GST; dsDNA, one strand shown
# T2 sequence: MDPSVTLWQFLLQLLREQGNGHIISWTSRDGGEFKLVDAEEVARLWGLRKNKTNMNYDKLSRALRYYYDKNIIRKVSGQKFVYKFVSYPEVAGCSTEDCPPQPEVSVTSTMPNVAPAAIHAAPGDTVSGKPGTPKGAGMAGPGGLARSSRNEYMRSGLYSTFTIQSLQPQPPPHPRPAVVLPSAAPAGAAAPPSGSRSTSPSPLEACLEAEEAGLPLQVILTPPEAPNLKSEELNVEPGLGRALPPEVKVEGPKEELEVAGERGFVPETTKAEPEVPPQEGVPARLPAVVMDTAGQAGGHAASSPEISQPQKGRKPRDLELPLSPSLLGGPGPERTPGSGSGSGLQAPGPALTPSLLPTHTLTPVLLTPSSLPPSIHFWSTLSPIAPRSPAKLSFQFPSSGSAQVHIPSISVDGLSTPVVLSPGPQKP
# In short: as §1
# GABPA = biological target: T3, GABPA (Homo sapiens, UniProt Q06546 1-454); details: protein: recombinant; tags: N-terminal GST; dsDNA, one strand shown
# T3 sequence: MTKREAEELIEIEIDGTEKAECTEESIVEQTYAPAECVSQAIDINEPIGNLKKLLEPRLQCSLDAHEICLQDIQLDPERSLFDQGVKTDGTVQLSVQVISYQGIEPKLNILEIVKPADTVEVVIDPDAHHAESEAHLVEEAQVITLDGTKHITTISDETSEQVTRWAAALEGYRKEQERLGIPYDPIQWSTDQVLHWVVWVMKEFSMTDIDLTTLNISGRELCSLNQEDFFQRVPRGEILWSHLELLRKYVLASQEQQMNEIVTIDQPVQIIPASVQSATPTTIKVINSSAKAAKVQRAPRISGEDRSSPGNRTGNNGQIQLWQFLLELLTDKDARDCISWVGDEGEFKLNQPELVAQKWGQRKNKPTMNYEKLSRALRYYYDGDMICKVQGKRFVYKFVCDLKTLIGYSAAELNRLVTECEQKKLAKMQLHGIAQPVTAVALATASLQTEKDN
# In short: as §1
# ERG = biological target: T4, ERG (Homo sapiens, UniProt P11308 1-479); details: protein: recombinant; tags: N-terminal GST; dsDNA, one strand shown
# T4 sequence: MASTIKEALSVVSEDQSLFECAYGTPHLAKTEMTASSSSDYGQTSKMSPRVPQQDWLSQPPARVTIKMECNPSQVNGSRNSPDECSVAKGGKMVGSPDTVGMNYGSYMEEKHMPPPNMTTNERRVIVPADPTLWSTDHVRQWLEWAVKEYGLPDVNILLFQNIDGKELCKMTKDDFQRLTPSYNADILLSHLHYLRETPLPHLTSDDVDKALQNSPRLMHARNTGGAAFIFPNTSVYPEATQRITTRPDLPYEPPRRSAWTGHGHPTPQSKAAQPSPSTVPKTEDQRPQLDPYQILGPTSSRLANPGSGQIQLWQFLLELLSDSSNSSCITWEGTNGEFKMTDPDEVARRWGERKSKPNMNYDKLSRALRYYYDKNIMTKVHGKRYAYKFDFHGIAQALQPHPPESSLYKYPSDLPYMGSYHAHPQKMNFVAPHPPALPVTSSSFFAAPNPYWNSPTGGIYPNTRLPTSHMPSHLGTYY
# In short: as §1
# ELF1 = ELF1 (Homo sapiens, UniProt P32519 1-619); details: protein: recombinant; tags: N-terminal GST; dsDNA, one strand shown
# Sequence of ELF1 (P32519 whole entry): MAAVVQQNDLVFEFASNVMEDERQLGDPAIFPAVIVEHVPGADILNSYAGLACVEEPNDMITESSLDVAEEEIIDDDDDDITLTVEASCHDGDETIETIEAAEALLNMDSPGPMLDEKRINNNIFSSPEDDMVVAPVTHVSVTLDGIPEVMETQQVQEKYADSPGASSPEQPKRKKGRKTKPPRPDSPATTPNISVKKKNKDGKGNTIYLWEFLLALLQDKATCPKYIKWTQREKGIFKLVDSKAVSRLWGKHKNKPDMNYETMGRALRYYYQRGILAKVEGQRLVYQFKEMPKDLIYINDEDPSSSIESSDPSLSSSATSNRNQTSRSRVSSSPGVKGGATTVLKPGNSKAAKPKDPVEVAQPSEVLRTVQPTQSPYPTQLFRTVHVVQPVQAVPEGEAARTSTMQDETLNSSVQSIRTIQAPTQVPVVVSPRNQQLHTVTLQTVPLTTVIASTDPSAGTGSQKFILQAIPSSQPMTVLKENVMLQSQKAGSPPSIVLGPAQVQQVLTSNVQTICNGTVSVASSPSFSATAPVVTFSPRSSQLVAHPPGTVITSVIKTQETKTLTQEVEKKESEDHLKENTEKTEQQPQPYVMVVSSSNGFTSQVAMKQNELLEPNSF
# In short: as §1
# EHF = biological target: T5, EHF (Homo sapiens, UniProt Q9NZC4 1-300); details: protein: recombinant; tags: N-terminal GST; dsDNA, one strand shown
# T5 sequence: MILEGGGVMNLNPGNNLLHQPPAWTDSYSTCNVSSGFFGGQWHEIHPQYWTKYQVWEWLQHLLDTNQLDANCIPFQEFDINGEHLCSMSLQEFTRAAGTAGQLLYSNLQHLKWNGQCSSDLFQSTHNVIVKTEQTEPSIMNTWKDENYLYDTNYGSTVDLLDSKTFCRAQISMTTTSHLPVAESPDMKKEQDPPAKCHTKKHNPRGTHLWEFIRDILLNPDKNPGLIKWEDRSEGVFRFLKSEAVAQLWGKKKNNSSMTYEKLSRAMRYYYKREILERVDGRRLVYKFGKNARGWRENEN
# In short: as §1
# SPI1 = SPI1 (Homo sapiens, UniProt P17947 1-270); details: protein: recombinant; tags: N-terminal GST; dsDNA, one strand shown
# In short: as §1
# SPIB = SPIB (Homo sapiens, UniProt Q01892 1-262); details: protein: recombinant; tags: N-terminal GST; dsDNA, one strand shown
# Sequence of SPIB (Q01892 whole entry): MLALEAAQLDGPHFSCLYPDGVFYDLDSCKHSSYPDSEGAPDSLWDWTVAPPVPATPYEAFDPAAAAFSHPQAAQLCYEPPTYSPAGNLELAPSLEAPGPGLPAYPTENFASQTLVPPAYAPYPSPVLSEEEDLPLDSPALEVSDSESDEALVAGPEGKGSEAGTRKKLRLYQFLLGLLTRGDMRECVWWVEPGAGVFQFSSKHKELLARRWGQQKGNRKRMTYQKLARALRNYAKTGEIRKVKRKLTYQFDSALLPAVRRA
# In short: as §1
# ELK3 = biological target: T6, ELK3 (Homo sapiens, UniProt P41970 1-407); details: protein: recombinant; tags: N-terminal GST; dsDNA, one strand shown
# T6 sequence: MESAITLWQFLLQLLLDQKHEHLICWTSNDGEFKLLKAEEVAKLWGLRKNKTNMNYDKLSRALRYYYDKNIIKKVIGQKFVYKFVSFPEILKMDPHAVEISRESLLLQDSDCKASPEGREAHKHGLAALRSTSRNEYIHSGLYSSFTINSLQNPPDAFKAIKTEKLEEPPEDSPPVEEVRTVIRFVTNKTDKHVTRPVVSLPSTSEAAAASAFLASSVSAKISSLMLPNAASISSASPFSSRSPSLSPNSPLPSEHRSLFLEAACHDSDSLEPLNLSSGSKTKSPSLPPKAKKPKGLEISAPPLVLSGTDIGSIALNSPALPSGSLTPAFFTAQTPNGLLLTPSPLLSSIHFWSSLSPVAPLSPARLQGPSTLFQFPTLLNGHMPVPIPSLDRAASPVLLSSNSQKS
# In short: as §1
# FEV = biological target: T7, FEV (Homo sapiens, UniProt Q99581 1-238); details: protein: recombinant; tags: N-terminal GST; dsDNA, one strand shown
# T7 sequence: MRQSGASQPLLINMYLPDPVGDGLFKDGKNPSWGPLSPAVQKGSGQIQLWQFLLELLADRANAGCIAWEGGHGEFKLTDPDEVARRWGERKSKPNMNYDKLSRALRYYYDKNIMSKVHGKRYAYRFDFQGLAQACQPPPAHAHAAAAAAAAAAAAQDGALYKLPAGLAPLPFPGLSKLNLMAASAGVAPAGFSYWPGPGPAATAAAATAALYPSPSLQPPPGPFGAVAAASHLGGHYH
# In short: as §1
# ETV5 = ETV5 (Homo sapiens, UniProt P41161 1-510); details: protein: recombinant; tags: N-terminal GST; dsDNA, one strand shown
# Sequence of ETV5 (P41161 whole entry): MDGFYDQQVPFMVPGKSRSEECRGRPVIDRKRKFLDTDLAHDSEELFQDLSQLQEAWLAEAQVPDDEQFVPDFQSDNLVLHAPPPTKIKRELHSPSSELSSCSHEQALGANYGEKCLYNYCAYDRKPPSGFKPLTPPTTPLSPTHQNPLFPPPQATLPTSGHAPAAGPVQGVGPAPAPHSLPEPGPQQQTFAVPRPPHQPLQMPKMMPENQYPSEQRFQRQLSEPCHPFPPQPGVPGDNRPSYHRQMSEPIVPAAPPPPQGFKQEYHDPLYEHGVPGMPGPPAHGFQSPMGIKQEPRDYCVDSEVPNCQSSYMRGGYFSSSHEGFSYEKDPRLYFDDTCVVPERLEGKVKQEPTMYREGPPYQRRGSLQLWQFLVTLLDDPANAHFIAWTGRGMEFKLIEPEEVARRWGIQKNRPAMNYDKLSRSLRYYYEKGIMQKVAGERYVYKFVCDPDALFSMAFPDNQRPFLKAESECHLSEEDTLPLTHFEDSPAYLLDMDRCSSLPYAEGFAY
# In short: as §1
# HSF1 = HSF1 (Homo sapiens, UniProt Q00613 1-529); details: protein: recombinant; tags: N-terminal GST; chain copies: 3; dsDNA, one strand shown
# Sequence of HSF1 (Q00613 whole entry): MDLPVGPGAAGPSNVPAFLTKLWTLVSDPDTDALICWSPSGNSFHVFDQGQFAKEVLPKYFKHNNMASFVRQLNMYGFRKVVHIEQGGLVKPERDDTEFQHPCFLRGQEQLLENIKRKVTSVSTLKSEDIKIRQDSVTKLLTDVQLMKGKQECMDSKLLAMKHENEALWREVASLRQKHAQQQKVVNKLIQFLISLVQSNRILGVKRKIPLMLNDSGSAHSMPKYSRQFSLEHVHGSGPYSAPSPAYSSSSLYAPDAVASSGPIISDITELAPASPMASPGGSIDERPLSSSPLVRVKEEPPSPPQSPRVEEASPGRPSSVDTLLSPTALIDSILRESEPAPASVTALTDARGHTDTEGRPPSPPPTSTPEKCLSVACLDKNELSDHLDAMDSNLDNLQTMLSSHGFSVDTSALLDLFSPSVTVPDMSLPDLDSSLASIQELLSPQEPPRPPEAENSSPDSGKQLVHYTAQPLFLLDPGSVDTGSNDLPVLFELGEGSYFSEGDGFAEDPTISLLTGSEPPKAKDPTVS
# In short: as §1
# SPIC = biological target: T8, SPIC (Homo sapiens, UniProt Q8N5J4 1-248); details: protein: recombinant; tags: N-terminal GST; dsDNA, one strand shown
# T8 sequence: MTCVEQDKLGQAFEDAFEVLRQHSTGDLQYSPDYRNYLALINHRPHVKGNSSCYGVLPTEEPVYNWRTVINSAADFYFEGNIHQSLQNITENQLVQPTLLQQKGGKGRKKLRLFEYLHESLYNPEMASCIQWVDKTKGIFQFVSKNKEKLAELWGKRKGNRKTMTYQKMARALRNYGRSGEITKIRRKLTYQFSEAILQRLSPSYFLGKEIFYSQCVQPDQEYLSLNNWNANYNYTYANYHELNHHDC
# In short: as §1
# ELF4 = ELF4 (Homo sapiens, UniProt Q99607 1-663); details: protein: recombinant; tags: N-terminal GST; dsDNA, one strand shown
# Sequence of ELF4 (Q99607 whole entry): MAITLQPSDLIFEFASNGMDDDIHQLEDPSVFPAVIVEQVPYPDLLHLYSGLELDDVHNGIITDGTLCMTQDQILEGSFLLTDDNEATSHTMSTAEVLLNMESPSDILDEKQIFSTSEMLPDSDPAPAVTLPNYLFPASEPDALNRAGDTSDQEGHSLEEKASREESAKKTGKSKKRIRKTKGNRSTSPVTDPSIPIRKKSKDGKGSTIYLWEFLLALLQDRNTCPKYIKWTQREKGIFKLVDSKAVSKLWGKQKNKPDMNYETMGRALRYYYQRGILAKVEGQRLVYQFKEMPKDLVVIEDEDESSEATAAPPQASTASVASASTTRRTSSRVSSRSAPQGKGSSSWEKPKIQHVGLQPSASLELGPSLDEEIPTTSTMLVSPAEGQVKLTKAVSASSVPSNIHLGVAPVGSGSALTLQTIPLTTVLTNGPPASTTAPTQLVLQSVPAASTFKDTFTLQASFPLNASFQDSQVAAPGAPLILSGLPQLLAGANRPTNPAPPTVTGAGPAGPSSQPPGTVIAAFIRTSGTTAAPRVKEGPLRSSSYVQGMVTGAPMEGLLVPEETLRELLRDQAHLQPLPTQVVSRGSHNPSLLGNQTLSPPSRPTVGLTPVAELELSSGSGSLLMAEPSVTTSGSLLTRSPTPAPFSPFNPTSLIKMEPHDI
# In short: as §1
# ELK4 = biological target: T9, ELK4 (Homo sapiens, UniProt P28324-2 1-405); details: protein: recombinant; tags: N-terminal GST; dsDNA, one strand shown
# T9 sequence: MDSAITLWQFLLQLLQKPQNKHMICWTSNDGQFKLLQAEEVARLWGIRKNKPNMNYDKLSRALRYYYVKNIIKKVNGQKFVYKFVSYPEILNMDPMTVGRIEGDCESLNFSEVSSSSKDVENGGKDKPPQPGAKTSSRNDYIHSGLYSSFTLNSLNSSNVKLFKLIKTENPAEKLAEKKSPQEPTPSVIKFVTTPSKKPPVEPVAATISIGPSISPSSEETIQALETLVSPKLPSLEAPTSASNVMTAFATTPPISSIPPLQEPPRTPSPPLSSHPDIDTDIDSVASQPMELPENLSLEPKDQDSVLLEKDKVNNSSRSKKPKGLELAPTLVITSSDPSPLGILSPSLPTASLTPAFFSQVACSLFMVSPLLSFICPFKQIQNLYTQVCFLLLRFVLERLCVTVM
# In short: as §1
# ETV2 = biological target: T10, ETV2 (Homo sapiens, UniProt O00321 1-342); details: protein: recombinant; tags: N-terminal GST; dsDNA, one strand shown
# T10 sequence: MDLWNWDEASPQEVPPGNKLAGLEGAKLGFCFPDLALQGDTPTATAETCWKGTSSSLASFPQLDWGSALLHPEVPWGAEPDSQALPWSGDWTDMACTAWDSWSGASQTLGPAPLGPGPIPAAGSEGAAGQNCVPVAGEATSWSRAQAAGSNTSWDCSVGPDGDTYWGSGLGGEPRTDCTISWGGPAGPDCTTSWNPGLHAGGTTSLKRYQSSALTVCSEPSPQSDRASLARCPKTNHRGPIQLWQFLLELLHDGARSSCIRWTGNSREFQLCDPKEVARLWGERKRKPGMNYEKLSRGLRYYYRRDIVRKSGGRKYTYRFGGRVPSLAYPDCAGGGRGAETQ
# In short: as §1
# ELF3 = biological target: T11, ELF3 (Homo sapiens, UniProt P78545 1-371); details: protein: recombinant; tags: N-terminal GST; dsDNA, one strand shown
# T11 sequence: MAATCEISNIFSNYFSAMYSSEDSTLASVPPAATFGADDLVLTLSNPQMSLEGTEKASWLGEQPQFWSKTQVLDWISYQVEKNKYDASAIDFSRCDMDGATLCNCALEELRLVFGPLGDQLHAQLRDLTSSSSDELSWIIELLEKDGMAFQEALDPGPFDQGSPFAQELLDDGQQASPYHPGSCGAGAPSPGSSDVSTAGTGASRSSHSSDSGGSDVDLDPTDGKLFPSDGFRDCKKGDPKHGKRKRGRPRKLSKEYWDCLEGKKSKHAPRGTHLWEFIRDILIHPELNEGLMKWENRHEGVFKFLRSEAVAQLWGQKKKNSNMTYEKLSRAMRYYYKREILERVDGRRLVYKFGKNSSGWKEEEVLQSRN
# In short: as §1
# CRX = CRX (Homo sapiens, UniProt O43186 1-299); details: protein: recombinant; tags: N-terminal GST; dsDNA, one strand shown
# Sequence of CRX (O43186 whole entry): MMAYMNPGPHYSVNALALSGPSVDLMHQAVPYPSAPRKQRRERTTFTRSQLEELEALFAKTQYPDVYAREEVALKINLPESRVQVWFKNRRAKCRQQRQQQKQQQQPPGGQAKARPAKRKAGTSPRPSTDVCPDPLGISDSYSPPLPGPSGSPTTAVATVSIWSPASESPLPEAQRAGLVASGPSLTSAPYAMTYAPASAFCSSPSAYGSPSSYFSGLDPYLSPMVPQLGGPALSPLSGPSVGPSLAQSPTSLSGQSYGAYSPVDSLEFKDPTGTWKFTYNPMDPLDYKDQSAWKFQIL
# In short: as §1
# ETV1 = ETV1 (Homo sapiens, UniProt P50549 1-477); details: protein: recombinant; tags: N-terminal GST; dsDNA, one strand shown
# Sequence of ETV1 (P50549 whole entry): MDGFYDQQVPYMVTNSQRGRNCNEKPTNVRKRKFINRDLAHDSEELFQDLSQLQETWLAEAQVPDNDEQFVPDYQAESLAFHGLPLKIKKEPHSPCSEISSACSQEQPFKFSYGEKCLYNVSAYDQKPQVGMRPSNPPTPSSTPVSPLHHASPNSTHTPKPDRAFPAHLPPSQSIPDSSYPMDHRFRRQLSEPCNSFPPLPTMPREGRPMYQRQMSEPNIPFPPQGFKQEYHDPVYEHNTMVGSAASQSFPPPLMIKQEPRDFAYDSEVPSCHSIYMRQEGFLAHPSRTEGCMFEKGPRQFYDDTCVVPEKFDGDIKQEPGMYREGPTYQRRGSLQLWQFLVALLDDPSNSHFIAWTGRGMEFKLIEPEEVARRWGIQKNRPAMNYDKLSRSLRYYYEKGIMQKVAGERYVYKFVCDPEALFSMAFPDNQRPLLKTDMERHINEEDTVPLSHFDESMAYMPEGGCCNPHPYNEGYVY
# In short: as §1
sequence,measurement,setting,value
CAATCC,binding signal,FLI1,"1.17 fold enrichment (6-mer frequency, TF over GST control)"
same,binding signal,ELK1,"1.19 fold enrichment (6-mer frequency, TF over GST control)"
same,binding signal,GABPA,"1.26 fold enrichment (6-mer frequency, TF over GST control)"
same,binding signal,ERG,"1.24 fold enrichment (6-mer frequency, TF over GST control)"
same,binding signal,ELF1,"1.22 fold enrichment (6-mer frequency, TF over GST control)"
same,binding signal,EHF,"1.07 fold enrichment (6-mer frequency, TF over GST control)"
same,binding signal,SPI1,"1.12 fold enrichment (6-mer frequency, TF over GST control)"
same,binding signal,SPIB,"1.2 fold enrichment (6-mer frequency, TF over GST control)"
same,binding signal,ELK3,"1.08 fold enrichment (6-mer frequency, TF over GST control)"
same,binding signal,FEV,"1.17 fold enrichment (6-mer frequency, TF over GST control)"
same,binding signal,ETV5,"1.12 fold enrichment (6-mer frequency, TF over GST control)"
same,binding signal,HSF1,"1.37 fold enrichment (6-mer frequency, TF over GST control)"
same,binding signal,SPIC,"1.11 fold enrichment (6-mer frequency, TF over GST control)"
same,binding signal,ELF4,"1.19 fold enrichment (6-mer frequency, TF over GST control)"
same,binding signal,ELK4,"1.19 fold enrichment (6-mer frequency, TF over GST control)"
same,binding signal,ETV2,"1.38 fold enrichment (6-mer frequency, TF over GST control)"
same,binding signal,ELF3,"1.3 fold enrichment (6-mer frequency, TF over GST control)"
same,binding signal,CRX,"1.6 fold enrichment (6-mer frequency, TF over GST control)"
same,binding signal,ETV1,"1.19 fold enrichment (6-mer frequency, TF over GST control)"
